# High-throughput results from PubChem BioAssay.
# Rows were chosen to be rich in hits. Some 2.5% of all compounds tested hit in one or more screens of this group.
# Mito fusion yeast: mitochondrial division inhibition or fusion activation | S. cerevisiae fusion-defective mutant growth rescue, CellTiterGlo 48 h | Potency, µM (doses to about 46.1 µM), without a hit: at the top dose growth rescue (activation), usual class: activators | 320,000 tested, 0.23% active | AID 485298; also: potency is read from the fitted curve at half-maximal effect; % of control where 0% means no effect; nearly all actives have a fitted effect of over 45% in size
#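 Yeast fusion mutant, YPEG (non-fermentable carbon), compound, 48 h at 37C non-permissive; CellTiterGlo added, 10 min RT, luminescence read. Rescued growth = division inhibition.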
# TDP-43 yeast inh: inhibitors of TDP-43 toxicity in yeast; 410,000 tested, 1.8% active; TDP-43 expressing yeast growth rescue, BacTiter-Glo, 24 h; AID 652104; Potency, µM (titrated, usually from 46.1 µM), for inactives: top-dose growth rescue (activation), actives largely listed as activators; also: potency is read from the fitted curve at half-maximal effect; % of control where 0% means no effect; nearly all actives have a fitted effect of over 50% in size
#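 Yeast cells expressing TDP-43 under galactose induction are exposed to compounds for 24 hr at 30 deg C. BacTiter-Glo luminescence measures growth, so protective compounds score as activators.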
# pAkt inh: Akt phosphorylation inhibition; Neuro2A IGF-stimulated pAkt S473 HTRF, 20 min; stronger effect = lower value; activity change, % for hits at 50 µM; 360,000 tested, 0.32% active; in the data active = activity change below about -80%; inconclusive = mostly about -51% to -80%; also: % is scaled to controls: 0 for no effect and ±100 for the full control effect
#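 Neuro2A cells in DMEM with 0.5% FBS, overnight at 37 deg C, given compound at single 50 µM final, then IGF (6 nM final) for 20 min at 37 deg C. Lysed; phospho-Akt Ser473 by HTRF after 24 h, 665/615 ratio.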
# Apoferritin bind: binds horse apoferritin like a general anesthetic; Potency, µM (doses to about 77.5 µM), for inactives: at the highest dose activity change, negative = displacement, usual class: inhibitors; P02791; apoferritin/1-aminoanthracene competitive binding, fluorescence; 350,000 tested, 0.074% active; also: potency is read from the fitted curve at half-maximal effect; % is scaled to controls: 0 for no effect and ±100 for the full control effect; nearly all actives have a fitted effect of over 20% in size
# Target sequence (P02791 2-175 limits assumed): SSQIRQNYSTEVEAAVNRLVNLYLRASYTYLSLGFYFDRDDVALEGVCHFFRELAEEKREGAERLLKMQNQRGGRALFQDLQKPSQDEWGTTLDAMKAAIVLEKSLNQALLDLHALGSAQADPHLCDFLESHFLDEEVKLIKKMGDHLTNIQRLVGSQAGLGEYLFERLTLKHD
#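 Probe: 1-aminoanthracene (50% saturated, PBS). Protein: horse-spleen apoferritin, 10 uM. Incubation: 10 min, room temperature. Detection: 380 nm excitation, 535 nm emission. Analysis: normalized response, four-parameter Hill.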
# CCT modulator: modulators of cytosolic chaperonin (CCT/TRiC) activity; activity change, % (concentration not given with the values), hits read low; purified chaperonin ATPase assay, HTRF ADP detection, 30 min; 360,000 tested, 0.3% active; AID 651819; in the data active = activity change below about -30%; also: % is scaled to controls: 0 for no effect and ±100 for the full control effect
#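 TRiC (40 or 20 nM final, by batch activity) in 30 mM Tris pH 7.4, 100 mM KCl, 5 mM MgCl2, 1 mM DTT was treated with compound at 76 uM single dose, then 10 uM ATP, 30 min at 37 °C. ADP was read by HTRF Transcreener.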
# aSyn yeast inh: inhibitors of alpha-synuclein toxicity in yeast. AID 652106. Potency, µM (top dose mostly 46.1 µM), for inactives: top-dose growth rescue (activation), actives largely listed as activators. 370,000 tested, 0.14% active. Yeast expressing alpha-synuclein, growth rescue, BacTiter-Glo, 24 h; also: potency is read from the fitted curve at half-maximal effect; % of control where 0% means no effect; nearly all actives have a fitted effect of over 65% in size
#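 Screening used galactose-induced yeast with toxic alpha-synuclein levels, exposed to compound for 24 hr at 30 deg C. Cell growth, read with BacTiter-Glo luminescence, gave the measured signal.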
# * marks the source's active call; other numbers are inactive results; i = inactive; ? = inconclusive; · = no result shown; [ ] = dose if it differs, or a comment. Unless noted, calls follow the shape of the dose curve; as a rule, active = well fitted curve in the direction sought with a large enough effect; inconclusive = small, poorly fitted or top-dose-only effect, or another doubt; inactive = no such curve, though single readings can be large; an effect the other way counts as inactive or inconclusive.
SMILES,Mito fusion yeast,TDP-43 yeast inh,pAkt inh,Apoferritin bind,CCT modulator,aSyn yeast inh
CCC1COCCS(=O)(=O)N1Cc1cccc(Cl)c1 (centres undefined),2%,?,i,?,0,4%
O=C(CC1C(=O)OCCN1Cc1ccccc1)Nc1cccc(C(F)(F)F)c1 (centres undefined),·,18µM*,·,?,·,·
CC(=O)Nc1ccc(OCC(O)Cn2cnc3ccccc32)cc1 (centres undefined),-2%,-11%,i,-7%,-1,-8%
CC1=C(C(=O)OC(C)C)C(c2cccnc2)C2=C(CC(C)(C)CC2=O)N1 (centres undefined),-3%,-13%,i,31%,1,-2%
COc1cccc(N2C(=O)CC(c3c[nH]c4ccccc34)C2=O)c1 (centres undefined),-1%,7%,-102%*,2%,-2,1%
CCSc1nnc(NC(=O)c2ccco2)s1,24%,22%,-112%*,-6%,1,-11%
O=S(=O)(c1ccc(Cl)cc1)N1CCC(N2CCCCCC2)CC1,8%,-29%,-119%*,-19%,-1,-10%
NCCCCCCC(O)(P(=O)(O)O)P(=O)(O)O,·,·,·,4%,·,·
CCOc1cc(-c2cc(-c3ccc(N)cc3)nc(N)c2C#N)ccc1O,4%,16µM*,i,75%,1,-24%
COc1cccc(NC(=O)c2ccccc2-c2nc(-c3ccc(Cl)cc3)no2)c1,5%,7%,-109%*,-21%,3,0%
COc1ccc(Cc2nnc(SCC(=O)NCCc3ccccc3)o2)cc1,2%,?,i,-13%,-4,6%
O=CNc1cc(-c2ccccc2)cn2c(-c3ccc(F)c(Cl)c3)cnc12,·,?,i,·,2,-13%
CCC(=O)NC(=S)Nc1ccc(NC(=O)COc2ccc(Cl)c(C)c2)cc1,-4%,4%,i,-13%,-2,-2%
COc1ccc(NC(=S)N2CCN(C(=O)c3ccco3)CC2)cc1,-8%,-1%,i,-5%,-2,4%
C=C(C)Cn1c(=S)[nH]c2ccccc2c1=O,3%,13µM*,i,?,-1,5%
Cc1nc(-n2nc(C)c(Cc3ccccc3Cl)c2C)sc1C(=O)N1CCCCC1C (centres undefined),·,-1%,·,-10%,·,·
CCc1ccc(OCC(=O)NCc2ccco2)c(Br)c1,2%,13µM*,i,-16%,-5,-3%
CCOc1cccc(NC(=O)C2CC(=O)N(C)C(=Nc3cccc(F)c3)S2)c1 (centres undefined),-7%,?,i,-19%,-3,?
COC1=C(Nc2ccc(C)cc2)C(=O)c2ccccc2C1=O,1%,10µM*,i,1%,-2,-16%
CCOC(=O)c1c(-c2cccc([N+](=O)[O-])c2)csc1NC(=O)C1CC1,10%,20%,i,?,-4,5%
O=C(Cn1ncc2c3ccccc3n(Cc3cccc(Cl)c3)c2c1=O)Nc1ccc(F)cc1F,·,?,·,-1%,·,·
N/C(Cc1ccc([N+](=O)[O-])cc1)=N\OC(=O)c1ccccc1F,-1%,11µM*,i,-14%,-2,1%
O=C(Nc1ccc(Br)cc1)c1cccc(C(=O)Nc2ccc(Br)cc2)c1,·,10%,·,-9%,·,·
COC(=O)c1cc2c(C)nn(C)c2s1,5.6µM*,-5%,i,-7%,-1,-2%
C=CCn1c(Sc2ncc([N+](=O)[O-])s2)n[nH]c1=O,-14%,13µM*,i,-4%,-14,2%
SMILES,Mito fusion yeast,TDP-43 yeast inh,pAkt inh,Apoferritin bind,CCT modulator,aSyn yeast inh
CCCCC/C=C/C1=CC(=O)C[C@H](c2ccc3c(c2)OCO3)C1,26%,24%,i,·,1,-8%
O=C(O)/C=C\c1ccccc1Oc1ccc(F)cc1,?,0%,i,2%,-4,24%
CC(C)COC[C@H](CN(Cc1ccccc1)c1ccccc1)N1CCCC1,·,·,·,-10%[29.3 µM],·,·
Cc1ccc(-c2nc(CCNC(=O)c3ccco3)cs2)cc1,18%,12%,i,·,-3,-8%
O=C(Nc1cccc(C(=O)OCc2cc(=O)n3c4c(sc3n2)CCCC4)c1)c1cccc(F)c1,·,11%,·,-7%,·,·
Oc1ccc(Cl)cc1C1C=C(c2ccc3c(c2)OCO3)NC(c2cc(Br)ccc2F)N1 (centres undefined),·,·,·,·,·,-24%
COc1ccccc1C(=O)O/N=C(\N)c1ccccc1Cl,3%,16µM*,i,-7%,2,-38%
O=C1C=C(c2ccc(F)nc2)C[C@@H](c2ccc3c(c2)OCO3)C1,13%,13µM*,i,·,-3,8%
Cc1cccc(C)c1OCCn1nnc2ccccc21,2%,18µM*,i,?,3,14%
Cc1c(C(=O)O)oc2c1-c1nn(Cc3ccccc3Cl)cc1CC2,·,16µM*,·,?,·,·
CC(=O)Nc1cccc(C(=O)OCc2ccccc2)c1,28%,13µM*,i,0%,1,-7%
Cc1ccc(-n2c(N)c(C(=O)N3CCCCC3)sc2=S)cc1,-1%,11µM*,i,-8%,-1,-2%
COC(=O)c1ccsc1NC(=O)CCc1ccccc1,20%,?,i,-3%,2,0%
CC(C)(C)c1cc(=O)n2c(C#N)c(C#N)nc2[nH]1,3%,0%,-89%*,-9%,0,1%
CCOc1cc(S(=O)(=O)NCc2ccc3c(c2)OCO3)c(C)cc1C,15%,19%,i,2%,2,7%
CCC(=O)N1c2ccccc2[C@@H](N(C(C)=O)c2ccccc2)C[C@H]1C,-4%,-6%,i,-15%,-79*,-1%
CSc1ccc(Cl)c(C(=O)OCC(=O)NCC(C)C)c1,6%,14µM*,i,-14%,-2,0%
CC[C@H](C)[C@H](NC(=O)[C@H](CC(=O)O)NC(=O)[C@H](CC(C)C)NC(=O)[C@H](Cc1cnc[nH]1)NC(=O)[C@H](C)NC(=O)[C@H](Cc1ccccc1)NC(=O)[C@H](Cc1ccc(O)cc1)NC(=O)[C@@H](NC(=O)[C@H](C)NC(=O)[C@H](CCC(=O)O)NC(=O)[C@H](CCCCN)NC(=O)[C@H](CC(=O)O)NC(=O)[C@H](CCSC)NC(=O)[C@H](CC(C)C)NC(C)=O)C(C)C)C(=O)N[C@H](C(=O)N[C@@H](Cc1c[nH]c2ccccc12)C(=O)O)[C@@H](C)CC,·,·,·,-9%,·,·
CCOc1ccc(CNCc2c(C(=O)O)c(C)n(Cc3ccc(C)cc3)c2C)cc1,·,-29%,·,-23%,·,·
c1ccc(NC2=NCCN2CCCC2CCCCC2)cc1,8%,0%,i,·,1,16µM*
O=C(/C=C/c1ccccc1)Nc1nc(-c2cccs2)ns1,·,3%,·,3%,·,·
COc1cc(S(=O)(=O)O)c(C)cc1N=Nc1c(O)ccc2cc(S(=O)(=O)O)ccc12,·,·,·,·,·,-25%
Cc1nn(C(=O)CNS(=O)(=O)c2ccccc2)c(C)c1Sc1ccc(Cl)cc1,7%,16µM*,i,?,-2,-11%
COc1ccc(-c2noc(CN(C(=O)Cc3ccc(C)cc3)C(C)C)n2)cc1,·,?,·,-13%,·,·
c1ccc(-c2nc(SCC3CCCCO3)n[nH]2)cc1 (centres undefined),·,·,·,·,·,1%
